Among the data in PubChem BioAssay AID761 (NMMLSC, 2007) are percent activity (GTP binding) values, retold here.

Among all 190,000 compounds or so, about 400 (0.21%) were called active. Roughly 2% stayed inconclusive and do not appear here. Only a selection was taken, and actives are over-represented in it overall. A number with no mark means an inactive call.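 Rule for the calls: active = percent activity GTP binding at least 20 points away from the 100% baseline, either down as inhibitor or up as activator; inconclusive = compound flagged as likely green fluorescent from well-wide comparison; inactive = the rest.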

In this assay the target is Cell division control protein 42 homolog (Homo sapiens) (UniProt P60953). The assay can be described thus: wildtype Cdc42 fluorescent GTP binding changes, either direction – biochemical, multiplex bead flow cytometry, Bodipy-GTP, primary screen (AID 761).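 Note: median bead fluorescence of bound Bodipy-FL-GTP at 100 nM; 0% = excess unlabeled GTP control and 100% = no compound control; below 100% means less GTP binding so inhibitor and above means activator.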 As to conditions: GST-Cdc42 beads, at 10 µM, actives lie on both sides.
Cell division control protein 42 homolog (Homo sapiens), sequence (P60953 whole entry, looked up): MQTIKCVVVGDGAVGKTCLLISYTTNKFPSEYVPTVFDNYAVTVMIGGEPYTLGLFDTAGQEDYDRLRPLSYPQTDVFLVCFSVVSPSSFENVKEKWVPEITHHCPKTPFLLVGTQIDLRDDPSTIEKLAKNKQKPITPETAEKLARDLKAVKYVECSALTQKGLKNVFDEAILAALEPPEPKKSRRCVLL
On to `Cc1cccc(C(=O)OC(C)CN2CCN(C)CC2)c1` (configuration not stated), for which the percent activity (GTP binding) was 101%.
In the case of `COc1ccc(C(C)=O)cc1CSc1nc2nc(C)cc(C)n2n1`, the percent activity (GTP binding) was 96%.
Take `COc1ccc(CCNC(=O)C(=O)NCc2ccccc2C)cc1OC`: the percent activity (GTP binding) is 100%.
Next, `O=C(NCc1ccco1)C(=O)c1cn(CC(=O)N2CCCCCC2)c2ccccc12`: 94%; `O=C(COc1cc(Cl)c(Cl)cc1Cl)NCCc1ccccn1`: 94%.
As for `CN(CC(=O)Nc1ccccc1[N+](=O)[O-])Cc1ccc(Br)cc1`, the percent activity (GTP binding) is 98%.
Next, `O=C(Cn1cnc([N+](=O)[O-])n1)NCCc1ccccc1`: 97%; `COc1ccccc1NC(=O)C1=C(C)NC(=O)NC1c1ccc(C)s1` (configuration not stated): 93%.
For the compound `Cc1c(C(N)=O)sc2ncn(CCOc3ccccc3)c(=O)c12`, the percent activity (GTP binding) was 89%.
As for `CCCCn1c(=O)c(C(C)=O)c(O)c2ccccc21`, the percent activity (GTP binding) was 96%.
The figure for `CCCCCCCNc1nc(Cl)nc(NCCO)n1` is 92%; for `Cc1ccc(C(=O)OC(C)CN2CCOCC2)cc1` (configuration not stated) it is 99%; for `NS(=O)(=O)c1ccc(NC(=O)/C=C/c2ccccc2Cl)cc1` it is 97%.
For `Cc1ccc(SC(CC(=O)c2ccc(C(C)(C)C)cc2)C(=O)O)cc1` (configuration not stated), the percent activity (GTP binding) is 77% (active).
As for `Cc1ccc([N+](=O)[O-])c(OCCCNCC(C)O)c1` (configuration not stated), the percent activity (GTP binding) is 103%.
Regarding `CN(c1ccccc1)S(=O)(=O)c1ccc(Cl)c(C(=O)OCC(=O)N2CCOCC2)c1`, the percent activity (GTP binding) was 96%.
For `Cc1cccc(NC(=O)CSc2nc3[nH]ncc3c(=O)[nH]2)c1`, the percent activity (GTP binding) was 97%.
Turning to `CCn1c(-c2cccnc2Cl)nc2cc(C)c(C)cc21`, the percent activity (GTP binding) is 99%.
For the compound `OCCC1CN(Cc2ccccc2-c2ccco2)CCN1Cc1ccsc1` (configuration not stated), the percent activity (GTP binding) was 92%.
As for `O=C(/C=C/c1ccc(Cl)cc1Cl)c1cccnc1`, the percent activity (GTP binding) is 88%.
Next, `COc1cc(/C=N/Nc2ccc(C)cc2)cc(Br)c1O`: 100%; `O=C(O)c1n[nH]nc1-c1ccccc1`: 99%.
The figure for `CC(=O)N/N=C/c1cc2c(cc1[N+](=O)[O-])OCO2` is 97%.
`COC(=O)c1c(NC(=O)CCCC(=O)O)sc2c1CCCCC2`: the percent activity (GTP binding) was 97%.
The figure for `CCN(C(=O)COC(=O)/C=C/c1nc2ccccc2s1)C1CCS(=O)(=O)C1` (configuration not stated) is 93%; for `CSc1ncccc1C(=O)NC1CCCCCC1` it is 96%; for `O=C(O)Cc1sc(-c2ccccc2)nc1-c1cccs1` it is 92%.
In the case of `CC1(C)C(c2cccs2)=[N+]([O-])C2(CCCCC2=O)N1O` (configuration not stated), the percent activity (GTP binding) is 99%.
The figure for `Cc1cc2c(c(=O)n1Cc1ccco1)C(c1ccccc1)C(C#N)=C(N)O2` (configuration not stated) is 103%.
Turning to `O=C(Nc1ccc(Cl)cc1)C1c2cccc[n+]2CC(=O)N1Cc1ccc2c(c1)OCO2` (configuration not stated), the percent activity (GTP binding) is 99%.
Take `Cc1nc(N2CCC(C)CC2)c2c(C)c(C(=O)Nc3cc(F)ccc3C)sc2n1`: the percent activity (GTP binding) was 92%.
`O=C(CSc1nnnn1-c1ccc(O)cc1)N1N=C(c2ccc3ccccc3c2)CC1c1ccccc1` (configuration not stated): the percent activity (GTP binding) was 98%.
On to `CC(C)C(O)C1CCN(Cc2nc(Cc3ccccc3Cl)no2)CC1` (configuration not stated), for which the percent activity (GTP binding) is 96%.
For the compound `O=C(CSc1ccccc1)Nc1ccc(C(=O)Nc2cccc(O)c2)cc1`, the percent activity (GTP binding) is 77% (active).
Take `NC(=O)COc1ccc(NC(=O)c2ccccc2-c2ccccc2)cc1`: the percent activity (GTP binding) was 92%.
On to `CN(c1ccccc1)c1ccc(/C=c2\s/c(=C(/C#N)C(=O)C(C)(C)C)n(Cc3ccco3)c2=O)cc1`, for which the percent activity (GTP binding) was 143% [activator] (active).
Take `CC1(C)CC(=O)CC2(C1)NCC(c1ccccc1Cl)c1c2[nH]c2ccccc12` (configuration not stated): the percent activity (GTP binding) was 96%.
As to `CCC1CCCCN1C(=O)CSc1nc2c(c(=O)n(C)c(=O)n2C)n1C` (configuration not stated), the percent activity (GTP binding) was 98%.
Consider `CCC1(CC)NC(=O)N(CC(=O)OCC(=O)NC(=O)c2ccccc2)C1=O`, for which the percent activity (GTP binding) is 101%.
`CCOC(=O)C1(Cc2cccc(OC)c2)CCCN(S(=O)(=O)c2cccnc2)C1` (configuration not stated): the percent activity (GTP binding) is 100%.
For the compound `O=C(Nc1cccnc1)c1ccc(Cl)c([N+](=O)[O-])c1`, the percent activity (GTP binding) was 96%.
In the case of `S=C(NC1CCCCC1)NN1CCOCC1`, the percent activity (GTP binding) was 99%.
For the compound `COc1ccc(/C=N/Nc2ncnc3sc4c(c23)CCCC4)cc1O`, the percent activity (GTP binding) was 73% (active).
The figure for `CCCC(C)C(=O)NCc1ccncc1` (configuration not stated) is 98%; for `Cc1cc(C)cc(NC(=O)CSc2ccccc2)c1` it is 91%; for `O=C(CCl)N(Cc1cccc([N+](=O)[O-])c1)c1cccc(Cl)c1` it is 96%.
Next, `O=C(Cc1ccc(F)cc1)N1CCN=C1SCc1cccc([N+](=O)[O-])c1`: 96%; `CC(=O)N1CCc2cc(Br)cc(S(=O)(=O)CCC(=O)Nc3c(C)n(C)n(-c4ccccc4)c3=O)c21`: 100%.
`COC(=O)c1cc(NC(=O)CN2CCN(C(C)=O)CC2)cc(C(=O)OC)c1`: the percent activity (GTP binding) is 99%.
As to `O=C1Nc2cc(Cl)c(Cl)cc2N(O)N1c1ccccc1Cl`, the percent activity (GTP binding) is 92%.
On to `CCS(=O)(=O)c1ccc(C(=O)NC)c(Cl)c1Cl`, for which the percent activity (GTP binding) was 91%.
Consider `COCCSc1nnc(NC(=O)c2cc(OC)c(OC)cc2[N+](=O)[O-])s1`, for which the percent activity (GTP binding) was 102%.
For `O=C(NCc1cccs1)c1cc(-c2ccccn2)nc2ccc(Br)cc12`, the percent activity (GTP binding) was 98%.
Next, `COc1ccc(C)cc1NC(=O)CSc1nnc(CC(=O)Nc2ccccc2F)n1C`: 101%.
The figure for `O=C(c1ccccc1Cl)N(Cc1ccccc1F)N1C(=O)CCCC1=O` is 98%.
Next, `COc1ccc(C)cc1NC(=O)Nc1ccccc1SC`: 98%; `Cc1cc(N2CCN(C)CC2)nc2ccc(NC(=S)N3CCOCC3)cc12`: 96%.
Consider `O=C(N/N=C/c1ccco1)c1ccc(C(=O)N/N=C/c2ccco2)o1`, for which the percent activity (GTP binding) was 84%.
In the case of `Cc1nc2nc[nH]n2c(=O)c1C/C=C/c1ccccc1`, the percent activity (GTP binding) is 89%.
As to `COc1ccc(NC(=O)CN2C(=O)CSC2=O)cc1`, the percent activity (GTP binding) is 98%.
As for `Nc1ccc(OCC(O)C[n+]2ccc(CCS(=O)(=O)[O-])cc2)cc1` (configuration not stated), the percent activity (GTP binding) was 102%.
Turning to `Cn1c(N)c(C(=O)COC(=O)/C=C/c2ccc(OC(F)F)cc2)c(=O)n(C)c1=O`, the percent activity (GTP binding) was 94%.
